Reference: PubChem BioAssay (NCI)
About 83,000 compounds went through this panel and 20% of them were active in at least one assay; those are over-represented in the sample as a whole.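 Compound tested at a single concentration for 48 hours in 96-well plates; a percent growth value below 10 was scored as active.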 Activity calls are given as the source filed them.

What follows are molecules tested on MCF7 breast (assay: NCI-60 one-dose screen, 48 h (100 = growth as untreated, 0 = no growth, -100 = all killed)). Conditions: 10 µM unless noted.
`COc1cccc(/C=C2\COc3ccc(-c4ccccc4)cc3C2=O)c1` was tested, and the growth was -3.38% (active). `O=C1Nc2ccccc2/C1=C\c1cccc(/C=C2/C(=O)Nc3ccccc32)n1` was tested, and the growth was -69.9% (active). `COc1ccc(C(=O)c2cc3c(N)c(C(=O)Nc4ccc(Br)cc4)sc3nc2C)cc1` was tested, and the growth was 71% (inactive). For `O=S(=O)(O)c1cc(O)c2c(N=Nc3ccc(Nc4ccccc4)c4c(S(=O)(=O)O)cccc34)cc(S(=O)(=O)O)cc2c1`, the growth was 105% (inactive). With `NC(=S)N/N=C(\c1ccc(Cl)cc1)C1CC1` the growth was 18.5% (inactive). In the case of `CCNNC(=O)[C@@H]1[C@H](c2cc(OC)c(OC)c(OC)c2)c2cc3c(cc2[C@H](O)[C@H]1CO)OCO3`, the growth is reported as 10.2% (inactive). For `COc1cc2nc(-c3ccc(C(F)(F)F)cc3)cc(OCCN3CCCC3)c2cc1OC`, the growth was 85.1% (inactive). `Clc1ccc2c(c1)c(-c1ccccc1)nc1nncn12` was tested, and the growth was 99% (inactive). `O=S(=O)(c1ccc(N/N=C\c2ccccc2)cc1)c1ccc(N/N=C/c2ccccc2)cc1` was tested, and the growth was 62.9% (inactive). In the case of `CN1C(=O)N(C)[C@H]2NC(NN)=N[C@H]21`, the growth is reported as 97.8% (inactive). For `COc1ccc(C(O)c2cc3c(N)c(C(=O)Nc4ccccc4)sc3nc2C)cc1` (stereo unspecified), the growth was 13.4% (inactive). `COc1cc(C2CC(c3cccc(Nc4ccncc4)c3)=NN2c2cc(Cl)cc(Cl)c2)cc(OC)c1OC` (stereo unspecified) was tested, and the growth was -50.7% (active). For `Cc1cccc(Oc2ccc(Nc3ncnc4ccc(NC(=O)CN(C)C)cc34)cc2Cl)c1`, the growth was 22.7% (inactive). `O=C(CN1CCOCC1)Nc1ccc2ncnc(Nc3ccc(Oc4cccc(F)c4)c(Cl)c3)c2c1` was tested, and the growth was 71.1% (inactive). `Cc1cccc(Oc2ccc(Nc3ncnc4ccc(NC(=O)CNCCO)cc34)cc2Cl)c1` was tested, and the growth was 47.1% (inactive). For `COc1cc(/C=C2\C(=O)N(Cc3ccc(Cl)cc3)c3ccccc32)cc(OC)c1OC`, the growth was 8.81% (active). For `Cc1ccc(O)c(C(=O)O)c1`, the growth was 104% (inactive). In the case of `Cc1nccc2c3ccc(OCc4cn(-c5ccc(Cl)cc5)nn4)cc3n(CCCc3ccccc3)c12`, the growth is reported as 20.2% (inactive). `O=[N+]([O-])c1cccc(-c2nc(-c3ccc(Cl)cc3Cl)cn2-c2ccccc2)c1` was tested, and the growth was 20.7% (inactive). `CC(C)CCSc1nc(NNC(N)=O)c(C#N)c(-c2ccccc2)n1` was tested, and the growth was 103% (inactive). `O=C1C(=O)c2c(nc3ncccn23)-c2ccccc21` was tested, and the growth was -53.8% (active). For `Cc1c2c(cc[n+]1Cc1ccc(F)cc1)c1ccc(OCc3cccc(F)c3)cc1n2Cc1cccc(F)c1`, the growth was -76.7% (active). In the case of `CCOC(=O)C1=C(C)NC(C)=C(C(=O)OCC)C1c1cc(Br)c(O)c(OC)c1`, the growth is reported as 29.3% (inactive). In the case of `COc1cc(C(=O)c2cnc(-c3ccc4cc[nH]c4c3)[nH]2)cc(OC)c1OC`, the growth is reported as 11.3% (inactive). `O=c1[nH]nc(-c2ccc(Br)cc2)cc1Cc1ccc(O)cc1` was tested, and the growth was 86% (inactive). With `S=c1[nH]cccc1-c1nnc2n1Nc1nc3ccccc3cc1CS2` the growth was 103% (inactive). With `COc1cccc(CCC(=O)c2cc3c(N)c(C(=O)Nc4cccc(Cl)c4C)sc3nc2C)c1` the growth was 11.3% (inactive). With `O=C1Nc2cc(-c3ccncc3)ccc2/C1=C/c1ccc[nH]1` the growth was 21% (inactive). With `COc1ccc(-c2nn(Cc3ccccc3)c3c2-c2oncc2CC3)cc1OC` the growth was 87.7% (inactive). For `CN1CCN(CC#CCNC(=O)[C@]23CCC(C)(C)C[C@H]2C2=CC[C@@H]4[C@@]5(C)Cc6c([nH]c7ccccc67)C(C)(C)[C@@H]5CC[C@@]4(C)[C@]2(C)CC3)CC1`, the growth was 32.4% (inactive). For `NC(=O)c1cccc(-n2ccc3cc(NC(=O)Nc4cc(C(F)(F)F)cc(C(F)(F)F)c4)ccc32)n1`, the growth was 27.2% (inactive). With `COc1cc(C(=O)/C=C/c2c(C)n([O-])c3ccc(Cl)cc3[n+]2=O)cc(OC)c1OC` the growth was 30.4% (inactive). `O=C(CNCCO)Nc1ccc2ncnc(Nc3ccc(OCc4cccc(F)c4)c(Cl)c3)c2c1` was tested, and the growth was 82.5% (inactive). For `CC[C@@]12C=CCN3CC[C@]4(c5cc(NC(=O)COc6cc(OCC(=O)Nc7cc8c(cc7OC)N(C)[C@H]7[C@@](O)(C(=O)OC)[C@H](OC(C)=O)[C@]9(CC)C=CCN%10CC[C@]87[C@@H]%109)cc7oc(-c8ccccc8)cc(=O)c67)c(OC)cc5N(C)[C@@H]4[C@](O)(C(=O)OC)[C@H]1OC(C)=O)[C@H]32`, the growth was 26.1% (inactive). `Cc1cc2nc(-c3ccccc3)c(-c3ccccc3)nc2cc1C` was tested, and the growth was 88.9% (inactive). For `CCCCCCOc1ccc(/C=N/Nc2cc(C)nc3ccc(Br)cc23)cc1`, the growth was -67% (active). `COc1ccc(CC(C)=C(c2ccc(OCCN(C)C)cc2)c2ccc(OCCN(C)C)cc2)cc1` was tested, and the growth was 69.7% (inactive). For `CC(=O)NCCCS(=O)(=O)O`, the growth was 101% (inactive).

Each molecule was assayed on HCT-116 colon in the same assay as above. Conditions: 10 µM unless noted.
For `COc1cccc(/C=C2\COc3ccc(-c4ccccc4)cc3C2=O)c1`, the growth was -23.8% (active). `O=C1Nc2ccccc2/C1=C\c1cccc(/C=C2/C(=O)Nc3ccccc32)n1` was tested, and the growth was -65.6% (active). With `COc1ccc(C(=O)c2cc3c(N)c(C(=O)Nc4ccc(Br)cc4)sc3nc2C)cc1` the growth was 58.2% (inactive). In the case of `O=S(=O)(O)c1cc(O)c2c(N=Nc3ccc(Nc4ccccc4)c4c(S(=O)(=O)O)cccc34)cc(S(=O)(=O)O)cc2c1`, the growth is reported as 105% (inactive). For `NC(=S)N/N=C(\c1ccc(Cl)cc1)C1CC1`, the growth was 3.65% (active). `CCNNC(=O)[C@@H]1[C@H](c2cc(OC)c(OC)c(OC)c2)c2cc3c(cc2[C@H](O)[C@H]1CO)OCO3` was tested, and the growth was 0.945% (active). `COc1cc2nc(-c3ccc(C(F)(F)F)cc3)cc(OCCN3CCCC3)c2cc1OC` was tested, and the growth was 67.3% (inactive). For `Clc1ccc2c(c1)c(-c1ccccc1)nc1nncn12`, the growth was 106% (inactive). With `O=S(=O)(c1ccc(N/N=C\c2ccccc2)cc1)c1ccc(N/N=C/c2ccccc2)cc1` the growth was 52.6% (inactive). In the case of `CN1C(=O)N(C)[C@H]2NC(NN)=N[C@H]21`, the growth is reported as 96.9% (inactive). In the case of `COc1ccc(C(O)c2cc3c(N)c(C(=O)Nc4ccccc4)sc3nc2C)cc1` (stereo unspecified), the growth is reported as 6.95% (active). `COc1cc(C2CC(c3cccc(Nc4ccncc4)c3)=NN2c2cc(Cl)cc(Cl)c2)cc(OC)c1OC` (stereo unspecified) was tested, and the growth was 87.3% (inactive). `Cc1cccc(Oc2ccc(Nc3ncnc4ccc(NC(=O)CN(C)C)cc34)cc2Cl)c1` was tested, and the growth was 21.4% (inactive). For `O=C(CN1CCOCC1)Nc1ccc2ncnc(Nc3ccc(Oc4cccc(F)c4)c(Cl)c3)c2c1`, the growth was 73.5% (inactive). `Cc1cccc(Oc2ccc(Nc3ncnc4ccc(NC(=O)CNCCO)cc34)cc2Cl)c1` was tested, and the growth was 37.2% (inactive). With `COc1cc(/C=C2\C(=O)N(Cc3ccc(Cl)cc3)c3ccccc32)cc(OC)c1OC` the growth was -23.4% (active). `Cc1ccc(O)c(C(=O)O)c1` was tested, and the growth was 108% (inactive). For `Cc1nccc2c3ccc(OCc4cn(-c5ccc(Cl)cc5)nn4)cc3n(CCCc3ccccc3)c12`, the growth was 31.7% (inactive). `O=[N+]([O-])c1cccc(-c2nc(-c3ccc(Cl)cc3Cl)cn2-c2ccccc2)c1` was tested, and the growth was -93.2% (active). For `CC(C)CCSc1nc(NNC(N)=O)c(C#N)c(-c2ccccc2)n1`, the growth was 38.3% (inactive). `O=C1C(=O)c2c(nc3ncccn23)-c2ccccc21` was tested, and the growth was -79% (active). For `Cc1c2c(cc[n+]1Cc1ccc(F)cc1)c1ccc(OCc3cccc(F)c3)cc1n2Cc1cccc(F)c1`, the growth was -92.1% (active). With `CCOC(=O)C1=C(C)NC(C)=C(C(=O)OCC)C1c1cc(Br)c(O)c(OC)c1` the growth was 24.5% (inactive). For `COc1cc(C(=O)c2cnc(-c3ccc4cc[nH]c4c3)[nH]2)cc(OC)c1OC`, the growth was -6.9% (active). With `O=c1[nH]nc(-c2ccc(Br)cc2)cc1Cc1ccc(O)cc1` the growth was 100% (inactive). For `S=c1[nH]cccc1-c1nnc2n1Nc1nc3ccccc3cc1CS2`, the growth was 94.9% (inactive). For `COc1cccc(CCC(=O)c2cc3c(N)c(C(=O)Nc4cccc(Cl)c4C)sc3nc2C)c1`, the growth was 13% (inactive). `O=C1Nc2cc(-c3ccncc3)ccc2/C1=C/c1ccc[nH]1` was tested, and the growth was 57.2% (inactive). In the case of `COc1ccc(-c2nn(Cc3ccccc3)c3c2-c2oncc2CC3)cc1OC`, the growth is reported as 107% (inactive). With `CN1CCN(CC#CCNC(=O)[C@]23CCC(C)(C)C[C@H]2C2=CC[C@@H]4[C@@]5(C)Cc6c([nH]c7ccccc67)C(C)(C)[C@@H]5CC[C@@]4(C)[C@]2(C)CC3)CC1` the growth was 22.5% (inactive). With `NC(=O)c1cccc(-n2ccc3cc(NC(=O)Nc4cc(C(F)(F)F)cc(C(F)(F)F)c4)ccc32)n1` the growth was 38% (inactive). With `COc1cc(C(=O)/C=C/c2c(C)n([O-])c3ccc(Cl)cc3[n+]2=O)cc(OC)c1OC` the growth was 15.4% (inactive). `O=C(CNCCO)Nc1ccc2ncnc(Nc3ccc(OCc4cccc(F)c4)c(Cl)c3)c2c1` was tested, and the growth was 64.3% (inactive). For `CC[C@@]12C=CCN3CC[C@]4(c5cc(NC(=O)COc6cc(OCC(=O)Nc7cc8c(cc7OC)N(C)[C@H]7[C@@](O)(C(=O)OC)[C@H](OC(C)=O)[C@]9(CC)C=CCN%10CC[C@]87[C@@H]%109)cc7oc(-c8ccccc8)cc(=O)c67)c(OC)cc5N(C)[C@@H]4[C@](O)(C(=O)OC)[C@H]1OC(C)=O)[C@H]32`, the growth was 0.866% (active). In the case of `Cc1cc2nc(-c3ccccc3)c(-c3ccccc3)nc2cc1C`, the growth is reported as 91.4% (inactive). With `CCCCCCOc1ccc(/C=N/Nc2cc(C)nc3ccc(Br)cc23)cc1` the growth was -66.4% (active). `COc1ccc(CC(C)=C(c2ccc(OCCN(C)C)cc2)c2ccc(OCCN(C)C)cc2)cc1` was tested, and the growth was 22% (inactive). For `CC(=O)NCCCS(=O)(=O)O`, the growth was 98.5% (inactive).
